Out of some 360,000 compounds screened, about 3,800 (1.1%) were called active.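 The calls were made as follows: active = compounds causing at least 50% loss of cell viability in the single-dose screen, relative to plate controls; inactive = the rest.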 The full list was thinned out, with actives kept by preference.

The assay in a line: TRAIL-exposed caspase-8 expressing cell killing – NB7+C8 cells, ATPlite luminescence, TRAIL sensitizer project, primary screen (AID 624354). Conditions: at 10 µM, hits give high values. (In general: In ATP-based viability assays light output follows the ATP content of the culture.)
`Brc1ccc(-c2csc(N/N=C/c3cccnc3)n2)cc1`: the inhibition (viability loss, TRAIL sensitization) was 2.52% (inactive). In the case of `CN(C(=O)CSc1cccc[n+]1[O-])C1CCCCC1`, the inhibition (viability loss, TRAIL sensitization) was 9.54% (inactive). The value for `CC(C)=CCC/C(C)=C/C(=O)O` was -7.95% (inactive); that for `FC(F)(F)Oc1ccc(-c2cn3cccnc3n2)cc1` was 34.5% (inactive); that for `O=C(NC(Cc1ccc(O)cc1)C(=O)O)/C(=C/c1ccccc1)NC(=O)c1ccccc1` (configuration not stated) was -22.8% (inactive). The value for `CC(=O)Nc1ccc(C(=O)N(C2=NC(C)CS2)c2ccc(Cl)cc2)cc1` (configuration not stated) was 0.911% (inactive). For `O=C(Oc1ccc(-c2nc(-c3ccccn3)no2)cc1)c1ccccc1`, the inhibition (viability loss, TRAIL sensitization) was 72% (active).

Turning to `Cc1noc(C)c1COC(=O)COc1ccc(-c2ccccc2)cc1`, the inhibition (viability loss, TRAIL sensitization) is -21.6% (inactive). In the case of `CCOc1ccccc1/C=N/Nc1nc2ccccc2o1`, the inhibition (viability loss, TRAIL sensitization) is -8.7% (inactive). In the case of `CC(C)(C)OC(=O)C[C@@H]1C/C=C\C[C@@H](CC(=O)N[C@H](CO)Cc2ccccc2)C(=O)NC[C@@H](c2ccccc2)OC1=O`, the inhibition (viability loss, TRAIL sensitization) was 3.83% (inactive).

As to `O=S(=O)(Cc1ccccc1)c1nc2ccccc2n1Cc1ccccn1`, the inhibition (viability loss, TRAIL sensitization) was -8.41% (inactive). As for `COc1cccc(-c2sc3ccc(OC)cc3c2-c2ccc(OCCN3CCCCC3)cc2)c1`, the inhibition (viability loss, TRAIL sensitization) was 12.9% (inactive).

`COc1ccc(NC(=O)c2ccc(C#CC(C)(C)O)cc2)cc1`: the inhibition (viability loss, TRAIL sensitization) is 0.194% (inactive). To `CCOC(=O)C1CCN(C(=O)Cn2nc(C)c3c(C)n(-c4ccccc4)nc3c2=O)CC1` belongs -20.8% (inactive); to `Cc1cccc(NC(=O)/C=C/c2ccc3c(c2)OCO3)n1`, 79.8% (active).

For `N#Cc1ccccc1NC(=O)c1ccc2c(c1)OCO2`, the inhibition (viability loss, TRAIL sensitization) is 0.697% (inactive).

With `O=C(NCCc1ccccn1)c1nc(Cn2cc([N+](=O)[O-])cn2)no1`, the inhibition (viability loss, TRAIL sensitization) was 2.01% (inactive).

As for `O=c1oc(-c2ccccc2NS(=O)(=O)c2ccc(Cl)cc2)nc2ccccc12`, the inhibition (viability loss, TRAIL sensitization) is 6.47% (inactive). In the case of `COCCN(C(=O)c1ccco1)c1nnc(-c2ccc(OC)cc2)s1`, the inhibition (viability loss, TRAIL sensitization) is 15.7% (inactive). The value for `Cc1ccc(NC(=O)CCC(=O)N2CCC(c3ccccc3)=N2)cc1S(=O)(=O)N1CCCCC1` was 18.8% (inactive); that for `CCc1nc2ccc(C(=O)N3CCN(c4cccc(Cl)c4)CC3)cc2nc1CC` was 1.3% (inactive); that for `Cc1ccc(-c2cc(C(=O)NCc3cn(C)nc3C)c3cc(Br)ccc3n2)cc1` was 12.3% (inactive). For `CC(=O)Nc1cccc(C(=O)OCC(=O)c2ccc3c(c2)OCO3)c1`, the inhibition (viability loss, TRAIL sensitization) was 61.4% (active). As for `C=CCN(CC=C)C(=O)CN1C(=O)c2ccccc2C1=O`, the inhibition (viability loss, TRAIL sensitization) is 36.5% (inactive). `O=C(CCl)Nc1ccc(Sc2ccc(NC(=O)CCl)cc2)cc1`: the inhibition (viability loss, TRAIL sensitization) was 51.1% (active). With `O=C(c1cc2c(s1)CCC2)N1CCN(c2ccccc2)CC1`, the inhibition (viability loss, TRAIL sensitization) was -1.76% (inactive). To `O=C(Nc1ccccc1)c1ccc2c(c1)OCCCO2` belongs 78% (active). Consider `COc1cccc(C(=O)Nc2ccc(N3CCCC3)cc2)c1`, for which the inhibition (viability loss, TRAIL sensitization) was 46.7% (active). The value for `CC(C)CCC(C)NC(=O)c1ccc2nccnc2c1` (configuration not stated) was 13.2% (inactive); that for `Cc1ccc(S(=O)(=O)/N=C(\CN2CCOCC2)N2CCOCC2)cc1` was -0.117% (inactive); that for `C/C(=N\OC(=O)c1ccccc1)c1c(C)nc2cc(C)ccn12` was -6.57% (inactive).

For the compound `CC(C)=NN1C(=O)c2ccccc2NC1(C)C`, the inhibition (viability loss, TRAIL sensitization) is 0.317% (inactive). With `COc1cc(NC(=O)c2ccccc2)c(OC)cc1NC(=O)Cc1ccccc1`, the inhibition (viability loss, TRAIL sensitization) was -3.72% (inactive). The value for `COc1cc(/C=C2\Oc3ccc(C#Cc4ccc(O)cc4)cc3C2=O)cc(OC)c1` was 64.7% (active). As for `CCc1ccc(-n2c(=S)sc3c(=O)n(-c4ccccc4OC)c(=S)[nH]c32)cc1`, the inhibition (viability loss, TRAIL sensitization) is -3.67% (inactive).

Consider `COc1cc(Nc2nc3ccc(Cl)cc3n3cnnc23)cc(OC)c1OC`, for which the inhibition (viability loss, TRAIL sensitization) was 6.53% (inactive). As for `Cc1cc(=O)[nH]c(N/N=C/c2c(C)nn(-c3ccccc3Cl)c2Cl)n1`, the inhibition (viability loss, TRAIL sensitization) is -2.12% (inactive).

`Cc1cccc(C)c1NC(=O)C(c1cccc2ccccc12)n1c(=O)c(-c2ccco2)nc2ccccc21` (configuration not stated): the inhibition (viability loss, TRAIL sensitization) is -6.27% (inactive). The value for `COc1ccc(OC)c(Cc2cnc3nc(N)nc(N)c3c2C)c1` was 84% (active); that for `Cc1cccc(N(Cc2ccccc2)C(=O)c2cc(S(=O)(=O)N3CCOCC3)ccc2F)c1` was 19.9% (inactive); that for `O=C(c1ccc(F)cc1)n1c(=S)nc2ccccn21` was 83% (active). `Cc1cccc(C(=O)OC(C)C(=O)NC2CCCc3ccccc32)c1O` (configuration not stated): the inhibition (viability loss, TRAIL sensitization) is 12.2% (inactive). As to `Cn1c(-c2ccco2)nc2cc3ccccc3cc21`, the inhibition (viability loss, TRAIL sensitization) was 89.4% (active). To `C=CCN(C(=O)Nc1ccc2c(c1)nc(C)n2C)c1ccccc1` belongs 14.6% (inactive); to `CN(C)CCCn1c(N)c(C#N)c2nc(C#N)c(C#N)nc21`, -10.7% (inactive); to `Cc1ccccc1C(OCCN(C)C)C1CCCCC1` (configuration not stated), -0.767% (inactive). To `O=C(c1ccc(F)cc1)N1CCC(n2nnc3ccccc32)CC1` belongs -1.41% (inactive); to `O=C(Nc1nc2ccccc2s1)c1ccc2c(c1)OCO2`, 74.6% (active); to `COc1cc(NC(=O)c2ccc(-c3csc(C)n3)cc2)c(OC)cc1Cl`, 25.1% (inactive). To `CS(=O)(=O)N(Cc1ccc(Cl)cc1)c1ccc(C(=O)NCCSCc2ccco2)cc1` belongs -4.92% (inactive); to `O=[N+]([O-])c1ccc2oc(-c3cccc(O)c3)nc2c1`, 24.5% (inactive); to `COc1ccc(OC)c(-n2nnnc2SCC(=O)Nc2cc(C)ccc2OC)c1`, -4.79% (inactive).

As to `CNc1cncc(-c2cccc(C(=O)N3CCOCC3)c2)n1`, the inhibition (viability loss, TRAIL sensitization) is -18.4% (inactive). In the case of `CC1C(C)N(C(=O)CCl)c2ccccc2N1C(=O)CCl` (configuration not stated), the inhibition (viability loss, TRAIL sensitization) is 88.6% (active). In the case of `Cc1ccc(NC(=O)c2ccc(Oc3ncccn3)cc2)cc1`, the inhibition (viability loss, TRAIL sensitization) was 1.61% (inactive). The value for `O=C(CN1CCN(S(=O)(=O)c2ccc(Cl)s2)CC1)NCc1ccc(Cl)cc1` was 15.3% (inactive); that for `CCCN1C(=O)C(NC(C)=O)c2cc(OC)ccc21` (configuration not stated) was -4.35% (inactive). Take `COc1ccc(C(C)NC(=S)NC2CCCCC2)cc1OC` (configuration not stated): the inhibition (viability loss, TRAIL sensitization) was -10.3% (inactive).

With `C#Cc1cc(N2CCN(C(=O)c3ccoc3)CC2)n2nc(-c3cccc(Cl)c3)cc2n1`, the inhibition (viability loss, TRAIL sensitization) is 91.7% (active). As for `O=C(CN1C(=O)NC2(CCOc3ccccc32)C1=O)Nc1cccc([N+](=O)[O-])c1` (configuration not stated), the inhibition (viability loss, TRAIL sensitization) was -2.91% (inactive).

As to `COCCN(C(=O)CCC(=O)Nc1ccccn1)C(C(=O)NCCC(C)C)c1ccc(OC)cc1` (configuration not stated), the inhibition (viability loss, TRAIL sensitization) is -1.74% (inactive). The value for `N=c1c2c3c(sc2nc2n1CCCCC2)CCCC3` was 0.553% (inactive); that for `CC(OC(=O)CNC(=O)c1ccco1)C(=O)Nc1ccc(Cl)cn1` (configuration not stated) was 8.79% (inactive); that for `O=C(C(Cc1ccccc1)n1cccc1)N1CCN(C2CCCCC2)CC1` (configuration not stated) was 1.84% (inactive). Take `COc1cc(NC(=O)c2[nH]cnc2C(N)=O)cc(C(=O)Nc2cccc(C(F)(F)F)c2)c1`: the inhibition (viability loss, TRAIL sensitization) was 86% (active). As to `COc1cc(C(=O)N2CCOC23CCN(Cc2ccccc2)CC3)cc(OC)c1OC`, the inhibition (viability loss, TRAIL sensitization) was -0.803% (inactive).

For `COc1ccc(CC(N)c2csc(NC(=O)NC(c3ccccc3)c3ccccc3)n2)cc1` (configuration not stated), the inhibition (viability loss, TRAIL sensitization) is 44.6% (inactive). On to `CCCNC(=S)N1CCC(NC(=O)C23CC4CC(CC(C4)C2)C3)CC1`, for which the inhibition (viability loss, TRAIL sensitization) is 26.6% (inactive).

On to `O=C(Nc1ccn(Cc2ccccc2)n1)c1n[nH]c([N+](=O)[O-])c1Cl`, for which the inhibition (viability loss, TRAIL sensitization) is 62.6% (active).

As for `Cc1cn([C@H]2C[C@H](O)[C@@H](CNC(=O)[C@H](N)Cc3cccnc3)O2)c(=O)[nH]c1=O`, the inhibition (viability loss, TRAIL sensitization) is -0.759% (inactive). As to `C[C@H](NC(=O)C1CC(=O)N(c2ccc3c(c2)OCCO3)C1)C(=O)N1CCC(C(=O)O)CC1` (some centres not stated), the inhibition (viability loss, TRAIL sensitization) was -9.83% (inactive).

As for `Cc1cc(C)cc(OCC(=O)Nc2ccc(N3CCOCC3)cc2N2CCOCC2)c1`, the inhibition (viability loss, TRAIL sensitization) is 6.27% (inactive). To `O=C(Nc1ccc(Cl)cc1)c1cccc(OC(=S)N2CCOCC2)c1` belongs 12.3% (inactive); to `Cc1ccc(NC(=O)CCCNC(=O)c2ccc(Cl)cc2)cc1S(=O)(=O)N1CCOCC1`, 3.06% (inactive).

For `COc1cc(/C=N/N=C(\N)c2nonc2N)cc(OC)c1OC`, the inhibition (viability loss, TRAIL sensitization) was 36.5% (inactive). To `CCOC(=O)C1=C(C)NC(C)=C(C(=O)OCC)C1C1=COCCO1` belongs -19.1% (inactive); to `NC(c1csc(NC(=O)Nc2cccc(C(F)(F)F)c2)n1)C1CCCCC1` (configuration not stated), 88.8% (active). As to `CC[C@H]1CN2CCc3cc(OC)c(OC)cc3[C@@H]2C[C@@H]1C[C@H]1NCCc2cc(OC)c(OC)cc21`, the inhibition (viability loss, TRAIL sensitization) was 53.7% (active). The value for `COc1ccc(CCNC(=O)c2c(C)nn(-c3ccccc3)c2Cl)cc1` was -4.85% (inactive). `COCCNC(=O)CN(C(=O)CCC(=O)Nc1cc(C)on1)c1ccc(C)cc1C`: the inhibition (viability loss, TRAIL sensitization) was 12.5% (inactive). To `O=C(N/N=C/c1cc([N+](=O)[O-])ccc1O)/C(=C\c1cccs1)NC(=O)c1ccccc1` belongs 41.5% (inactive); to `COc1cccc2c1C(=O)c1c(O)c3c(c(O)c1C2=O)CC(O)(C(C)=NNC(=O)c1ccc(Cl)c(Cl)c1)CC3OC1CC(N)C(O)C(C)O1` (configuration not stated), 55.5% (active). Regarding `Cc1nn(Cc2ccc(C(=O)N3N=C(C(F)F)CC3(O)C(F)F)cc2)c(C)c1[N+](=O)[O-]` (configuration not stated), the inhibition (viability loss, TRAIL sensitization) is 0.592% (inactive).

Take `FC(F)(F)c1ccc2nnc(-c3c(Cl)cccc3Cl)n2c1`: the inhibition (viability loss, TRAIL sensitization) was 24.4% (inactive). The value for `CC(C)OC(=O)c1ccc(NCc2cc(O)ccc2O)cc1Cl` was 78.8% (active); that for `C[C@H]1[C@H]2c3nc4ccccc4n3C[C@H]1ON2C1CCCCC1` was -6.24% (inactive). To `COc1ccc(CNC(=O)COC(=O)c2sccc2C)cc1OC` belongs -16.5% (inactive); to `CCN(CC(=O)Nc1ccc(C)c(S(=O)(=O)N(C)C)c1)Cc1ccccc1`, 9.33% (inactive).

`CCOc1ccc(NC(=O)N(CCC(C)C)C(C)c2ccco2)cc1` (configuration not stated): the inhibition (viability loss, TRAIL sensitization) is -2% (inactive). Take `Cc1ccccc1S(=O)(=O)NC(=O)C1(C)CCN1C(=O)C1(c2ccc(Cl)cc2)CC1` (configuration not stated): the inhibition (viability loss, TRAIL sensitization) was -8.57% (inactive). As for `O=C(NCCc1ccccn1)c1cc(-c2ccc(Cl)cc2)nc2ccccc12`, the inhibition (viability loss, TRAIL sensitization) was 7.97% (inactive). Take `O=C1C2C3C=CC(C4CC34)C2C(=O)N1c1nccs1` (configuration not stated): the inhibition (viability loss, TRAIL sensitization) is -2% (inactive).

These data come from PubChem BioAssay AID624354 (Sanford-Burnham Center for Chemical Genomics, 2012).
